# Compound activity (PubChem)
# Rows were chosen to be rich in hits. Some 3.1% of all compounds tested hit in one or more screens of this group.
# MEKK3 PB1 HTS: raises or lowers MEK5 binding to the human MEKK3 PB1 domain; Q99759; bead-based flow cytometry, Alexa488-MEK5 binding to MEKK3; actives lie on both sides; 0 = blocked by unlabeled MEK5, 100 = vehicle; binding response (% of control), % at 10 µM; actives 1.4% (n = 290,000);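 active = binding response more than 3 SD above or below the average of its plate-row segment, actives on both sides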;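 also: Alexa488 bead fluorescence after subtracting the streptavidin-only scavenger bead signal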
# ATG4B inhibitor: inhibitors of human ATG4B cysteine protease; Q9Y4P1; ATG4B cleavage of LC3-PLA2, NBD-HPC fluorescence, 1 h; inhibition, % at 8.33 µM; actives 0.51% (n = 340,000); AID 504462; in the data active = inhibition above about 40%
# PREPL inh: inhibits the human prolyl oligopeptidase-like enzyme; recombinant PREPL, fluorescence polarization activity-based probe; inhibition, % at 5.96 µM; actives 0.68% (n = 320,000);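 also: 0% = enzyme with DMSO and 100% = wells lacking enzyme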
# Target sequence (Q4J6C6 whole entry, looked up): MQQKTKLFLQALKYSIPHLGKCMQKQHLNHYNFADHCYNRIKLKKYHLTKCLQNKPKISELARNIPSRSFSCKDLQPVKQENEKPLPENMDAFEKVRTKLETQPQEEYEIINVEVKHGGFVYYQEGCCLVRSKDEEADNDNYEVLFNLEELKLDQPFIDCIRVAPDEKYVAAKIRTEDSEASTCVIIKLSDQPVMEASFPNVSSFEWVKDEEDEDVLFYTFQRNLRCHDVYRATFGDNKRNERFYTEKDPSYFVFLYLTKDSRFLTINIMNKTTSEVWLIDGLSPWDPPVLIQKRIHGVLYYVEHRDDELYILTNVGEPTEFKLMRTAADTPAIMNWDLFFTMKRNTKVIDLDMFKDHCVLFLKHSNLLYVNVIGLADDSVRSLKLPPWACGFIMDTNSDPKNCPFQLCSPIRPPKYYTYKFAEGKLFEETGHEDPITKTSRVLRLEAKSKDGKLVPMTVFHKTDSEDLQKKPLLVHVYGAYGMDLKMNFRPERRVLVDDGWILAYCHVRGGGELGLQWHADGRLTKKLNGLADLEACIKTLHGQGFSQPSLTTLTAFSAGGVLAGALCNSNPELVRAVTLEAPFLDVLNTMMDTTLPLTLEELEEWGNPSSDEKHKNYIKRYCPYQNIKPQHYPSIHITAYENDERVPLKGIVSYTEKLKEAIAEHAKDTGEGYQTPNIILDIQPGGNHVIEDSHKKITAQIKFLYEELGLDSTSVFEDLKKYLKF
# UBC13 polyUb: blocks human UBC13 polyubiquitin chain formation | TR-FRET | actives 0.47% (n = 330,000) | P61088 | inhibition, % at 20 µM; in the data active = inhibition above about 45%, passing the limit was not always enough
# MEKK2wt PB1 HTS: raises or lowers MEK5 binding to wildtype human MEKK2 PB1 domain; Q9Y2U5; bead flow cytometry, Alexa488-MEK5 binding to MEKK2 WT; actives lie on both sides; binding response (% of control), % at 10 µM; actives 1.1% (n = 290,000); in the data active = binding response below about 67% or above about 130%
# MEKK2mut PB1 HTS: signal of MEK5 binding to mutant human MEKK2 PB1 domain | bead flow cytometry, Alexa488-MEK5 binding to MEKK2 mutant | percent response, % at 10 µM | actives 0.35% (n = 290,000); in the data active = percent response above about 24%, passing the limit was not always enough
# MEKK2wt confirm: raises or lowers MEK5 binding to wildtype human MEKK2, retest; shares compounds with MEKK3 PB1 HTS; bead flow cytometry, Alexa488-MEK5 binding to MEKK2 WT; actives lie on both sides; binding response (% of control), % at 10 µM; actives 2.4% (n = 5,900); in the data active = binding response below about 16% or above about 210%; inactive = in between
# MEKK2mut-MEK5: signal of MEK5 binding to mutant human MEKK2, retest. shares compounds with MEKK3 PB1 HTS. bead flow cytometry, Alexa488-MEK5 binding to MEKK2 mutant. percent response, % at 10 µM. actives 2% (n = 5,900); in the data active = percent response mostly above about 71%, no sharp cut-off; inactive = mostly below about 38%;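 also: higher means compound restores mutant binding toward wildtype level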
# MEKK3-MEK5 inh: confirmation of inhibitors of MEK5 binding to human MEKK3 | shares compounds with MEKK3 PB1 HTS | bead flow cytometry, Alexa488-MEK5 binding to MEKK3; hits give low values | binding response (% of control), % at 10 µM | actives 1.8% (n = 5,900) | AID 1894;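 active = binding response below 72% of control, or above a set upper limit, though filed actives all read lower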;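 also: 100% = DMSO only wells and 0% = binding blocked by excess unlabeled MEK5; lower values mean stronger disruption of MEK5 binding to MEKK3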
# PREPL confirm: human PREPL inhibition, confirmation; shares compounds with PREPL inh; recombinant PREPL, fluorescence polarization activity probe; inhibition, % at 5.96 µM; actives 67% (n = 2,000);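 also: 0% = protein with DMSO and 100% = wells lacking protein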
# * = called active by the depositor; . = no result shown; [ ] = another dose, or the depositor's remark. Rule as the data show it, unless noted: active = inhibition above about 43%; inactive = the rest.
SMILES,MEKK3 PB1 HTS,ATG4B inhibitor,PREPL inh,UBC13 polyUb,MEKK2wt PB1 HTS,MEKK2mut PB1 HTS,MEKK2wt confirm,MEKK2mut-MEK5,MEKK3-MEK5 inh,PREPL confirm
O=C1CC(N2CCN(c3ccccc3)CC2)C(=O)N1c1ccc2c(c1)OCCO2 (stereo not given),108,5,12,-4,109,7,.,.,.,.
CCOc1ccc(-c2cnc(NCc3cccc4ccccc34)n2CCOC)cc1,117,17,47*,16,192*,20,132,4,99,43
COC(=O)CCC(=O)OC1(C)C(=O)C2=CN(CC(C)C)C(c3ccc(OC)cc3)=CC2=C(Br)C1=O (stereo not given),88,.,74*,-97,-7.0*[inhibitor],1,83,-12,71*,48*
CC1CCCN(Cc2c(O)ccc3c(=O)c(-c4nc5ccccc5s4)c(N)oc23)C1 (stereo not given),111,-15,65*,20,161*,25,155,30,104,62*
O=C(N/N=C/c1ccc(OCc2ccccc2)cc1)c1cc[n+](Cc2ccccc2)cc1,97,20,53*,21,153*,21,160,26,109,42
COc1cc2nc(Nc3ccc(C)c(C)c3)nc(N)c2cc1OC,112,-23,52*,34,159*,28*,159,39,104,51*
CCOc1ccc2[nH]c3c(N4CCc5ccccc5C4)ncnc3c2c1,115,39,54*,10,187*,42,199,46,110,65*
O=C(NCCCNC(=O)c1cc(Cl)ccc1Cl)c1ccco1,102,-13,2,8,96,-3,.,.,.,.
N#Cc1ccccc1S(=O)(=O)N1CCN(CC(O)CN2CCOCC2)CC1 (stereo not given),.,-3,1,-3,.,.,.,.,.,.
COc1ccc(-c2c(-c3ccccc3)c(C(=O)C(=O)NCCCN(C)C)n3ccc4cc(OC)c(OC)cc4c23)cc1OC,107,-1,46*,9,140*,13,150,45,114,52*
CCN(CC)C(=O)CSc1nc2ccccc2c(=O)n1-c1cccc(OC)c1,102,-7,7,-13,104,1,.,.,.,.
Nc1ccc2nc(CCCCCCCCc3nc4ccc(N)cc4[nH]3)[nH]c2c1,107,0,70*,-6,140*,9,147,36,102,23
Cc1cc2cc(CNC(=O)c3ccc(Br)o3)ccc2n1C,66*[inhibitor],4,65*,-8,45*[inhibitor],-3,50,-20,75,66*
COC(=O)C1=C(C)N(Cc2ccccc2)C(=NCCc2cccnc2)N[C@H]1c1ccccc1,98,-1,13,33,104,0,.,.,.,.
COc1ccc(CNC(=O)c2c(N)n(CCCN3CCOCC3)c3nc4ccccc4nc23)cc1,95,-29,69*,31,154*,39,149,39,110,50*
COc1ccc(/C=N/Nc2nnc(-c3ncc[nH]3)c3ccccc23)cc1,99,36,11,-18,101,-2,.,.,.,.
CCn1c2ccccc2c2cc(CNCc3ccc(OC)cc3OC)ccc21,107,5,49*,34,170*,17,175,11,98,51*
COC(=O)C1=C(C)N(Cc2ccccc2)C(=S)N[C@H]1c1cccc(C(F)(F)F)c1,.,7,-1,5,.,.,.,.,.,.
CCOC(=O)N1CCN(CC(O)COc2ccccc2C(C)C)CC1 (stereo not given),101,4,3,2,103,3,.,.,.,.
CCC(CO)[n+]1c(C)cc(/C=C2\Sc3ccccc3N2Cc2ccccc2)cc1C (stereo not given),79,15,77*,.,63*[inhibitor],-5,107,11,100,73*
COc1ccc(Nc2nc(N3CCCCC3)c3ccccc3n2)cc1,106,-8,60*,31,136*,14,158,36,112,43
Cc1ccc(S(=O)(=O)c2cc(OC(=O)c3ccco3)ccc2OC(=O)c2ccco2)cc1,128*,0,86*,-10,101,-1,96,-8,104,77*
Nc1ccccc1C(=O)NCCN1CCNC1=O,104,2,6,4,107,5,.,.,.,.
COC(=O)CCC(=O)OC1(C)C(=O)C2=CN(C3CC3)C(c3ccc(OC)cc3)=CC2=C(Br)C1=O (stereo not given),87,-1,75*,-58,2.0*[inhibitor],-2,93,2,94,69*
Oc1ccc(Nc2nc(N3CCCC3)c3ccccc3n2)cc1,107,-10,72*,28,153*,21,197,93*,109,66*
SMILES,MEKK3 PB1 HTS,ATG4B inhibitor,PREPL inh,UBC13 polyUb,MEKK2wt PB1 HTS,MEKK2mut PB1 HTS,MEKK2wt confirm,MEKK2mut-MEK5,MEKK3-MEK5 inh,PREPL confirm
CCCCN1C(=O)C(=O)N(CC(=O)Nc2ccccc2C(=O)OCC)C1=O,107,-2,-6,-2,110,5,.,.,.,.
C/C(=N\NC(=O)COc1ccc(C(C)(C)C)cc1)c1ccc2c(c1)OCCO2,110,-11,12,0,113,21,.,.,.,.
COc1ccc(/C=N/Nc2cc(C)nc3c(C)cccc23)cc1,116,-5,48*,21,279*,71*,197,45,104,47*
O=C(Nc1cccc(S(=O)(=O)NCc2ccco2)c1)c1cccc(Cl)c1,.,7,-44,14,.,.,.,.,.,.
Cc1ccc(C(C)C)cc1OCC(=O)Nc1ccc(-n2cnnn2)cc1,.,-6,.,-2,.,.,.,.,.,.
COc1ccccc1N1CCN(C(c2cccs2)C(C)NC(=O)c2ccncc2)CC1 (stereo not given),110,-4,22,3,105,5,.,.,.,.
